# Positions count from the first letter of the chain named.
# Columns and labels:
# Test in all cases: PBM; 200 nM protein, PBS
# Settings in all cases: dsDNA, one strand shown
# [1] = molecular target: HESX1 (Homo sapiens, UniProt Q9UBX0 95-180, R165K)
# [2] = molecular target: HOXB4 (Homo sapiens, UniProt P17483 148-234)
# [3] = molecular target: SHOX (Homo sapiens, UniProt O15266 103-189)
# [4] = molecular target: T1, VENTX (Homo sapiens, UniProt O95231 78-163, R121Q)
# T1 sequence: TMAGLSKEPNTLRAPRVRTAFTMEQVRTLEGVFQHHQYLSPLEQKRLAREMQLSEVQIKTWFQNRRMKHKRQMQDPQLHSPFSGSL
# [5] = molecular target: HOXB9 (Homo sapiens, UniProt P17482 171-250, T197M)
# [6] = molecular target: HOXA4 (Homo sapiens, UniProt Q00056 201-287, W262R)
# [7] = molecular target: HOXC9 (Homo sapiens, UniProt P31274 178-260, K195R)
# [8] = molecular target: T2, VENTX (Homo sapiens, UniProt O95231 78-163)
# T2 sequence: T1 sequence with Q44R
# [9] = molecular target: HOXA7 (Homo sapiens, UniProt P31268 116-202)
# [10] = molecular target: HOXC10 (Homo sapiens, UniProt Q9NYD6 254-340)
# [11] = molecular target: ALX4 (Homo sapiens, UniProt Q9H161 200-286)
# [12] = molecular target: T3, PAX4 (Homo sapiens, UniProt O43316 9-242, R200K)
# T3 sequence: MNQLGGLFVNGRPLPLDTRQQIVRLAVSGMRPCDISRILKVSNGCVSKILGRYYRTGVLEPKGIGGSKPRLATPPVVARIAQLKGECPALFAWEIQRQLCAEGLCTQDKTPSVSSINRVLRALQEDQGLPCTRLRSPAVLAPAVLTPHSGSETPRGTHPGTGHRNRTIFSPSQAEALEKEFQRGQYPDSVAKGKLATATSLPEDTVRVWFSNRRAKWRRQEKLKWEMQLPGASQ
# [13] = molecular target: PRRX1 (Homo sapiens, UniProt P54821 80-166, F113S)
# [14] = molecular target: T4, VENTX (Homo sapiens, UniProt O95231 78-163, Y115F)
# T4 sequence: T1 sequence with Y38F, Q44R
# [15] = molecular target: T5, PAX4 (Homo sapiens, UniProt O43316 9-242)
# T5 sequence: T3 sequence with K192R
# [16] = molecular target: HOXB6 (Homo sapiens, UniProt P17509 132-218, K202E)
# [17] = molecular target: ALX4 (Homo sapiens, UniProt Q9H161 200-286, Q225E)
# [18] = molecular target: HESX1 (Homo sapiens, UniProt Q9UBX0 95-180)
# [19] = molecular target: HOXA2 (Homo sapiens, UniProt O43364 129-215, R185T)
# [20] = molecular target: HOXA4 (Homo sapiens, UniProt Q00056 201-287, R217L)
# [21] = molecular target: HOXB9 (Homo sapiens, UniProt P17482 171-250)
# [22] = molecular target: HOXB4 (Homo sapiens, UniProt P17483 148-234, V174I)
# [23] = molecular target: HOXC9 (Homo sapiens, UniProt P31274 178-260)
# [24] = molecular target: MSX2 (Homo sapiens, UniProt P35548 130-214, R199I)
# [25] = molecular target: ALX1 (Homo sapiens, UniProt Q15699 118-204, L144V)
# [26] = molecular target: ALX3 (Homo sapiens, UniProt O95076 139-225, N203Q)
# [27] = molecular target: T6, PAX4 (Homo sapiens, UniProt O43316 9-242, R200Q)
# T6 sequence: T3 sequence with K192Q
# [28] = molecular target: SHOX (Homo sapiens, UniProt O15266 103-189, R173C)
# [29] = molecular target: HOXC9 (Homo sapiens, UniProt P31274 178-260, R193K)
# [30] = molecular target: HOXA2 (Homo sapiens, UniProt O43364 129-215, R185K)
# [31] = molecular target: ALX1 (Homo sapiens, UniProt Q15699 118-204, L144R)
# [32] = molecular target: T7, PAX4 (Homo sapiens, UniProt O43316 9-242, F177V)
# T7 sequence: T3 sequence with F169V, K192R
# [33] = molecular target: HOXA4 (Homo sapiens, UniProt Q00056 201-287)
# [34] = molecular target: HOXC10 (Homo sapiens, UniProt Q9NYD6 254-340, K271E)
# [35] = molecular target: MSX2 (Homo sapiens, UniProt P35548 130-214)
# [36] = molecular target: ALX3 (Homo sapiens, UniProt O95076 139-225)
# [37] = molecular target: T8, PAX4 (Homo sapiens, UniProt O43316 9-242, F177Y)
# T8 sequence: T3 sequence with F169Y, K192R
# [38] = molecular target: PROP1 (Homo sapiens, UniProt O75360 56-141)
# [39] = molecular target: HESX1 (Homo sapiens, UniProt Q9UBX0 95-180, R109Q)
# [40] = molecular target: PROP1 (Homo sapiens, UniProt O75360 56-141, R99H)
# [41] = molecular target: VAX1 (Homo sapiens, UniProt Q5SQQ9 86-172)
# [42] = molecular target: ALX3 (Homo sapiens, UniProt O95076 139-225, L168Q)
# [43] = molecular target: HESX1 (Homo sapiens, UniProt Q9UBX0 95-180, P111T)
# [44] = molecular target: HOXB9 (Homo sapiens, UniProt P17482 171-250, R186Q)
# [45] = molecular target: HOXC9 (Homo sapiens, UniProt P31274 178-260, R222W)
# [46] = molecular target: ALX3 (Homo sapiens, UniProt O95076 139-225, L168V)
# [47] = molecular target: PROP1 (Homo sapiens, UniProt O75360 56-141, F88S)
# [48] = molecular target: MSX2 (Homo sapiens, UniProt P35548 130-214, F161Y)
# [49] = molecular target: HESX1 (Homo sapiens, UniProt Q9UBX0 95-180, F115L)
# [50] = molecular target: VAX1 (Homo sapiens, UniProt Q5SQQ9 86-172, T142I)
# [51] = molecular target: T9, PAX4 (Homo sapiens, UniProt O43316 9-242, R227W)
# T9 sequence: T3 sequence with K192R, R219W
# [52] = molecular target: HOXA2 (Homo sapiens, UniProt O43364 129-215, Y150S)
# [53] = molecular target: HOXA7 (Homo sapiens, UniProt P31268 116-202, W177C)
# [54] = molecular target: ALX1 (Homo sapiens, UniProt Q15699 118-204)
# [55] = molecular target: HOXA4 (Homo sapiens, UniProt Q00056 201-287, W262F)
# [56] = molecular target: ALX3 (Homo sapiens, UniProt O95076 139-225, N203S)
# [57] = molecular target: PRRX1 (Homo sapiens, UniProt P54821 80-166)
# [58] = molecular target: HOXA2 (Homo sapiens, UniProt O43364 129-215)
# [59] = molecular target: VAX1 (Homo sapiens, UniProt Q5SQQ9 86-172, K157R)
# [60] = molecular target: HOXB6 (Homo sapiens, UniProt P17509 132-218)
# Sequence of HOXB6 (Homo sapiens, UniProt P17509 132-218) (P17509 132-218): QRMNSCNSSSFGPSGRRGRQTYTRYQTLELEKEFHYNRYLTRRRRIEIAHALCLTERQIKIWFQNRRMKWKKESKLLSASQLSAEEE
# Sequence of HOXA4 (Homo sapiens, UniProt Q00056 201-287, R217L) (Q00056 201-287 R217L): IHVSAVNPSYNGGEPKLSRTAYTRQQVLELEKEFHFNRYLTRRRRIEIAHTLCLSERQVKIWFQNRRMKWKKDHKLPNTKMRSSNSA
# Sequence of HOXA2 (Homo sapiens, UniProt O43364 129-215, R185T) (O43364 129-215 R185T): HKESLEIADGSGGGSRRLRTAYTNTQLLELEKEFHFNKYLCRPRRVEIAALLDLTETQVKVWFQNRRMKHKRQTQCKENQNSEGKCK
# Sequence of ALX1 (Homo sapiens, UniProt Q15699 118-204, L144V) (Q15699 118-204 L144V): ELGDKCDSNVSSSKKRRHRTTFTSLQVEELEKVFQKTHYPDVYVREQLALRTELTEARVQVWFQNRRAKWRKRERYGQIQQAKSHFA
# Sequence of HOXA7 (Homo sapiens, UniProt P31268 116-202) (P31268 116-202): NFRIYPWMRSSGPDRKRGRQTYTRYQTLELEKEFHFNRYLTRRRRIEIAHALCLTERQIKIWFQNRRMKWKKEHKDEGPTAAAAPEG
# Sequence of HOXB6 (Homo sapiens, UniProt P17509 132-218, K202E) (P17509 132-218 K202E): as the sequence (P17509 132-218) above, with K71E counted along it
# Sequence of HESX1 (Homo sapiens, UniProt Q9UBX0 95-180, R109Q) (Q9UBX0 95-180 R109Q): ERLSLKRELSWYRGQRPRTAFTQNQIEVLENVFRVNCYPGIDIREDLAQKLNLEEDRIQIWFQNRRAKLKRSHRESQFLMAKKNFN
# Sequence of HOXC9 (Homo sapiens, UniProt P31274 178-260, K195R) (P31274 178-260 K195R): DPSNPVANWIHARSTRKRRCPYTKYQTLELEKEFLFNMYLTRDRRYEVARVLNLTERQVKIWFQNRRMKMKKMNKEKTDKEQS
# Sequence of ALX3 (Homo sapiens, UniProt O95076 139-225) (O95076 139-225): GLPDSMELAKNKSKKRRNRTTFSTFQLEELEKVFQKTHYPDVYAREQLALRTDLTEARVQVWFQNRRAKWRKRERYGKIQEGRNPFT
# Sequence of HOXA2 (Homo sapiens, UniProt O43364 129-215, R185K) (O43364 129-215 R185K): as the sequence (O43364 129-215 R185T) above, with T57K counted along it
# Sequence of HESX1 (Homo sapiens, UniProt Q9UBX0 95-180, R165K) (Q9UBX0 95-180 R165K): as the sequence (Q9UBX0 95-180 R109Q) above, with Q15R, R71K counted along it
# Sequence of HOXB9 (Homo sapiens, UniProt P17482 171-250) (P17482 171-250): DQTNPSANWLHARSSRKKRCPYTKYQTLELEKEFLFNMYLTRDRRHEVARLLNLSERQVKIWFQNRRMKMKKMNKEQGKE
# Sequence of HOXB9 (Homo sapiens, UniProt P17482 171-250, T197M) (P17482 171-250 T197M): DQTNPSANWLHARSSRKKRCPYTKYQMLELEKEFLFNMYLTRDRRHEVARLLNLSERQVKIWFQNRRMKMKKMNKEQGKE
# Sequence of HOXA4 (Homo sapiens, UniProt Q00056 201-287) (Q00056 201-287): as the sequence (Q00056 201-287 R217L) above, with L17R counted along it
# Sequence of HOXA2 (Homo sapiens, UniProt O43364 129-215, Y150S) (O43364 129-215 Y150S): as the sequence (O43364 129-215 R185T) above, with Y22S, T57R counted along it
# Sequence of PROP1 (Homo sapiens, UniProt O75360 56-141) (O75360 56-141): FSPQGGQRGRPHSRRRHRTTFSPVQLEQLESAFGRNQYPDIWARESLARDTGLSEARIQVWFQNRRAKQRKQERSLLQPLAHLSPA
# Sequence of ALX1 (Homo sapiens, UniProt Q15699 118-204) (Q15699 118-204): as the sequence (Q15699 118-204 L144V) above, with V27L counted along it
# Sequence of HOXC10 (Homo sapiens, UniProt Q9NYD6 254-340, K271E) (Q9NYD6 254-340 K271E): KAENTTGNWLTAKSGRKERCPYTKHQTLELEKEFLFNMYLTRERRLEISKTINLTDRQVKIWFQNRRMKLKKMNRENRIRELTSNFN
# Sequence of HESX1 (Homo sapiens, UniProt Q9UBX0 95-180, P111T) (Q9UBX0 95-180 P111T): as the sequence (Q9UBX0 95-180 R109Q) above, with Q15R, P17T counted along it
# Sequence of HOXB4 (Homo sapiens, UniProt P17483 148-234, V174I) (P17483 148-234 V174I): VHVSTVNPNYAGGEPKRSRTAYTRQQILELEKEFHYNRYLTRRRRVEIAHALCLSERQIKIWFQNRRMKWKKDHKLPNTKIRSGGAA
# Sequence of ALX1 (Homo sapiens, UniProt Q15699 118-204, L144R) (Q15699 118-204 L144R): as the sequence (Q15699 118-204 L144V) above, with V27R counted along it
# Sequence of HOXC9 (Homo sapiens, UniProt P31274 178-260, R193K) (P31274 178-260 R193K): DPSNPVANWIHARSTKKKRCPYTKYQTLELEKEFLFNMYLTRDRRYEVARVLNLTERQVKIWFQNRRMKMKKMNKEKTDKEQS
# Sequence of PRRX1 (Homo sapiens, UniProt P54821 80-166, F113S) (P54821 80-166 F113S): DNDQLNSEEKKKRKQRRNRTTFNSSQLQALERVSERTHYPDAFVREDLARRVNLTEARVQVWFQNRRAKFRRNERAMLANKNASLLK
# Sequence of SHOX (Homo sapiens, UniProt O15266 103-189) (O15266 103-189): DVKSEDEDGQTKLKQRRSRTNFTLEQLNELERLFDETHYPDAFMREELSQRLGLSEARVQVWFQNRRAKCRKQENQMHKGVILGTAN
# Sequence of PRRX1 (Homo sapiens, UniProt P54821 80-166) (P54821 80-166): as the sequence (P54821 80-166 F113S) above, with S34F counted along it
# Sequence of HOXA7 (Homo sapiens, UniProt P31268 116-202, W177C) (P31268 116-202 W177C): as the sequence (P31268 116-202) above, with W62C counted along it
# Sequence of HOXA4 (Homo sapiens, UniProt Q00056 201-287, W262R) (Q00056 201-287 W262R): as the sequence (Q00056 201-287 R217L) above, with L17R, W62R counted along it
# Sequence of HOXB9 (Homo sapiens, UniProt P17482 171-250, R186Q) (P17482 171-250 R186Q): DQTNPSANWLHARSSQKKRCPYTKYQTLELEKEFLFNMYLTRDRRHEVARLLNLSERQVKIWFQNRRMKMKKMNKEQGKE
# Sequence of HESX1 (Homo sapiens, UniProt Q9UBX0 95-180) (Q9UBX0 95-180): as the sequence (Q9UBX0 95-180 R109Q) above, with Q15R counted along it
# Sequence of ALX3 (Homo sapiens, UniProt O95076 139-225, N203S) (O95076 139-225 N203S): as the sequence (O95076 139-225) above, with N65S counted along it
# Sequence of ALX4 (Homo sapiens, UniProt Q9H161 200-286) (Q9H161 200-286): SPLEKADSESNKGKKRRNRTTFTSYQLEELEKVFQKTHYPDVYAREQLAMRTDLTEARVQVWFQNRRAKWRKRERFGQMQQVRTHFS
# Sequence of PROP1 (Homo sapiens, UniProt O75360 56-141, F88S) (O75360 56-141 F88S): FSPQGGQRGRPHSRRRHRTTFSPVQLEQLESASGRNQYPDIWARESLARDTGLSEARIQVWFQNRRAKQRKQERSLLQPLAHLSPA
# Sequence of VAX1 (Homo sapiens, UniProt Q5SQQ9 86-172, K157R) (Q5SQQ9 86-172 K157R): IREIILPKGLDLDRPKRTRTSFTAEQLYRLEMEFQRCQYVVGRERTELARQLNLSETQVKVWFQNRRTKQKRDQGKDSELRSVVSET
# Sequence of HOXA2 (Homo sapiens, UniProt O43364 129-215) (O43364 129-215): as the sequence (O43364 129-215 R185T) above, with T57R counted along it
# Sequence of HESX1 (Homo sapiens, UniProt Q9UBX0 95-180, F115L) (Q9UBX0 95-180 F115L): as the sequence (Q9UBX0 95-180 R109Q) above, with Q15R, F21L counted along it
# Sequence of VAX1 (Homo sapiens, UniProt Q5SQQ9 86-172, T142I) (Q5SQQ9 86-172 T142I): as the sequence (Q5SQQ9 86-172 K157R) above, with T57I, R72K counted along it
# Sequence of HOXA4 (Homo sapiens, UniProt Q00056 201-287, W262F) (Q00056 201-287 W262F): as the sequence (Q00056 201-287 R217L) above, with L17R, W62F counted along it
# Sequence of HOXB4 (Homo sapiens, UniProt P17483 148-234) (P17483 148-234): as the sequence (P17483 148-234 V174I) above, with I27V counted along it
# Sequence of VAX1 (Homo sapiens, UniProt Q5SQQ9 86-172) (Q5SQQ9 86-172): as the sequence (Q5SQQ9 86-172 K157R) above, with R72K counted along it
# Sequence of HOXC9 (Homo sapiens, UniProt P31274 178-260, R222W) (P31274 178-260 R222W): as the sequence (P31274 178-260 R193K) above, with K16R, R45W counted along it
# Sequence of ALX3 (Homo sapiens, UniProt O95076 139-225, L168V) (O95076 139-225 L168V): as the sequence (O95076 139-225) above, with L30V counted along it
# Sequence of HOXC9 (Homo sapiens, UniProt P31274 178-260) (P31274 178-260): as the sequence (P31274 178-260 R193K) above, with K16R counted along it
# Sequence of MSX2 (Homo sapiens, UniProt P35548 130-214, F161Y) (P35548 130-214 F161Y): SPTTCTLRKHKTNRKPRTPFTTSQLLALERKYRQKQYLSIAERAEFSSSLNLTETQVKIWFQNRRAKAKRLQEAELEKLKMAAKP
# Sequence of PROP1 (Homo sapiens, UniProt O75360 56-141, R99H) (O75360 56-141 R99H): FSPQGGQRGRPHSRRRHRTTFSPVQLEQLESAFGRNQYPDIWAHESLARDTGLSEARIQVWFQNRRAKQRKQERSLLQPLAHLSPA
# Sequence of ALX4 (Homo sapiens, UniProt Q9H161 200-286, Q225E) (Q9H161 200-286 Q225E): as the sequence (Q9H161 200-286) above, with Q26E counted along it
# Sequence of ALX3 (Homo sapiens, UniProt O95076 139-225, L168Q) (O95076 139-225 L168Q): as the sequence (O95076 139-225) above, with L30Q counted along it
sequence,measurement,setting,value
TAATTACA,binding signal,[1],"12.5 upbm affinity estimate (log intensity, higher = more binding, comparable within an allelic series)"
same,binding signal,[2],"13.6 upbm affinity estimate (log intensity, higher = more binding, comparable within an allelic series)"
same,binding signal,[3],"12.1 upbm affinity estimate (log intensity, higher = more binding, comparable within an allelic series)"
same,binding signal,[4],"12.2 upbm affinity estimate (log intensity, higher = more binding, comparable within an allelic series)"
same,binding signal,[5],"10.3 upbm affinity estimate (log intensity, higher = more binding, comparable within an allelic series)"
same,binding signal,[6],"10.8 upbm affinity estimate (log intensity, higher = more binding, comparable within an allelic series)"
same,binding signal,[7],"12.9 upbm affinity estimate (log intensity, higher = more binding, comparable within an allelic series)"
same,binding signal,[8],"12.7 upbm affinity estimate (log intensity, higher = more binding, comparable within an allelic series)"
same,binding signal,[9],"12.1 upbm affinity estimate (log intensity, higher = more binding, comparable within an allelic series)"
same,binding signal,[10],"12.3 upbm affinity estimate (log intensity, higher = more binding, comparable within an allelic series)"
same,binding signal,[11],"14.2 upbm affinity estimate (log intensity, higher = more binding, comparable within an allelic series)"
same,binding signal,[12],"11.9 upbm affinity estimate (log intensity, higher = more binding, comparable within an allelic series)"
same,binding signal,[13],"11.6 upbm affinity estimate (log intensity, higher = more binding, comparable within an allelic series)"
same,binding signal,[14],"12.2 upbm affinity estimate (log intensity, higher = more binding, comparable within an allelic series)"
same,binding signal,[15],"12.4 upbm affinity estimate (log intensity, higher = more binding, comparable within an allelic series)"
same,binding signal,[16],"10.2 upbm affinity estimate (log intensity, higher = more binding, comparable within an allelic series)"
same,binding signal,[17],"13.5 upbm affinity estimate (log intensity, higher = more binding, comparable within an allelic series)"
same,binding signal,[18],"12.6 upbm affinity estimate (log intensity, higher = more binding, comparable within an allelic series)"
same,binding signal,[19],"13.9 upbm affinity estimate (log intensity, higher = more binding, comparable within an allelic series)"
same,binding signal,[20],"12.9 upbm affinity estimate (log intensity, higher = more binding, comparable within an allelic series)"
same,binding signal,[21],"12.1 upbm affinity estimate (log intensity, higher = more binding, comparable within an allelic series)"
same,binding signal,[22],"14.4 upbm affinity estimate (log intensity, higher = more binding, comparable within an allelic series)"
same,binding signal,[23],"12.8 upbm affinity estimate (log intensity, higher = more binding, comparable within an allelic series)"
same,binding signal,[24],"13.1 upbm affinity estimate (log intensity, higher = more binding, comparable within an allelic series)"
same,binding signal,[25],"11.9 upbm affinity estimate (log intensity, higher = more binding, comparable within an allelic series)"
same,binding signal,[26],"8.51 upbm affinity estimate (log intensity, higher = more binding, comparable within an allelic series)"
same,binding signal,[27],"12.3 upbm affinity estimate (log intensity, higher = more binding, comparable within an allelic series)"
same,binding signal,[28],"9.87 upbm affinity estimate (log intensity, higher = more binding, comparable within an allelic series)"
same,binding signal,[29],"12.9 upbm affinity estimate (log intensity, higher = more binding, comparable within an allelic series)"
same,binding signal,[30],"14 upbm affinity estimate (log intensity, higher = more binding, comparable within an allelic series)"
same,binding signal,[31],"11.5 upbm affinity estimate (log intensity, higher = more binding, comparable within an allelic series)"
same,binding signal,[32],"10.8 upbm affinity estimate (log intensity, higher = more binding, comparable within an allelic series)"
same,binding signal,[33],"14.2 upbm affinity estimate (log intensity, higher = more binding, comparable within an allelic series)"
same,binding signal,[34],"12.3 upbm affinity estimate (log intensity, higher = more binding, comparable within an allelic series)"
same,binding signal,[35],"14.1 upbm affinity estimate (log intensity, higher = more binding, comparable within an allelic series)"
same,binding signal,[36],"12.7 upbm affinity estimate (log intensity, higher = more binding, comparable within an allelic series)"
same,binding signal,[37],"11.2 upbm affinity estimate (log intensity, higher = more binding, comparable within an allelic series)"
same,binding signal,[38],"11.8 upbm affinity estimate (log intensity, higher = more binding, comparable within an allelic series)"
same,binding signal,[39],"9.27 upbm affinity estimate (log intensity, higher = more binding, comparable within an allelic series)"
same,binding signal,[40],"11.5 upbm affinity estimate (log intensity, higher = more binding, comparable within an allelic series)"
same,binding signal,[41],"13.6 upbm affinity estimate (log intensity, higher = more binding, comparable within an allelic series)"
same,binding signal,[42],"10.8 upbm affinity estimate (log intensity, higher = more binding, comparable within an allelic series)"
same,binding signal,[43],"11.1 upbm affinity estimate (log intensity, higher = more binding, comparable within an allelic series)"
same,binding signal,[44],"11.8 upbm affinity estimate (log intensity, higher = more binding, comparable within an allelic series)"
same,binding signal,[45],"11 upbm affinity estimate (log intensity, higher = more binding, comparable within an allelic series)"
same,binding signal,[46],"10.3 upbm affinity estimate (log intensity, higher = more binding, comparable within an allelic series)"
same,binding signal,[47],"7.98 upbm affinity estimate (log intensity, higher = more binding, comparable within an allelic series)"
same,binding signal,[48],"13.7 upbm affinity estimate (log intensity, higher = more binding, comparable within an allelic series)"
same,binding signal,[49],"7.89 upbm affinity estimate (log intensity, higher = more binding, comparable within an allelic series)"
same,binding signal,[50],"13.6 upbm affinity estimate (log intensity, higher = more binding, comparable within an allelic series)"
same,binding signal,[51],"11.2 upbm affinity estimate (log intensity, higher = more binding, comparable within an allelic series)"
same,binding signal,[52],"11 upbm affinity estimate (log intensity, higher = more binding, comparable within an allelic series)"
same,binding signal,[53],"8.98 upbm affinity estimate (log intensity, higher = more binding, comparable within an allelic series)"
same,binding signal,[54],"12.5 upbm affinity estimate (log intensity, higher = more binding, comparable within an allelic series)"
same,binding signal,[55],"12.3 upbm affinity estimate (log intensity, higher = more binding, comparable within an allelic series)"
same,binding signal,[56],"8.62 upbm affinity estimate (log intensity, higher = more binding, comparable within an allelic series)"
same,binding signal,[57],"13.5 upbm affinity estimate (log intensity, higher = more binding, comparable within an allelic series)"
same,binding signal,[58],"13.3 upbm affinity estimate (log intensity, higher = more binding, comparable within an allelic series)"
same,binding signal,[59],"13.6 upbm affinity estimate (log intensity, higher = more binding, comparable within an allelic series)"
same,binding signal,[60],"12.5 upbm affinity estimate (log intensity, higher = more binding, comparable within an allelic series)"
